Assay [1] deals with Transient receptor potential cation channel subfamily V member 1 (Homo sapiens) (UniProt Q8NER1). Kind of assay: HTS Assay for Compounds that Act as Enhancers of the Vanilloid Receptor 1 (AID 488979). Note: 0% is about no effect. In short, it runs like this:
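Calcium influx kinetics via Fluo-8 (480/520 nm) in TRPV1-expressing cells, 2000/well cultured overnight at 35.5C. Compound-alone read 3 min (agonist phase), followed by EC20 capsaicin challenge for 2 min (enhancer phase).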

Assay [2] deals with Thyrotropin receptor (Homo sapiens) (UniProt P16473). Kind of assay: qHTS Assay for Antagonists of the Thyroid Stimulating Hormone Receptor (AID 488980). Note: series mostly up to about 58 µM; 0% is about no effect. Summed up: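 HEK293 cells transfected with human TSHR, suspended in HEPES-buffered HBSS with 70 uM RO 20-1724, were treated with compounds plus TSH at EC80 (4 nM final). cAMP was measured by competitive HTRF (cryptate anti-cAMP antibody, cAMP-d2 acceptor).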
For orientation: In qHTS, concentration-response curves come from the screen itself.

Assay [3] addresses D(1A) dopamine receptor (Homo sapiens) (UniProt P21728). Description: HTS Assay for Allosteric Agonists of the Human D1 Dopamine Receptor: Primary Screen for Agonists (AID 488981). Note: 0% is about no effect. Summed up:
(§1)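 Calcium flux in an inducible, force-coupled HEK293 Trex D1 line (overnight at 30 C): agonist mode is the 180 s kinetic read after compound; potentiator mode is the following 180 s read after dopamine at EC20.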

For assay [4] the target is unchanged. Kind of assay: HTS Assay for Allosteric Agonists of the Human D1 Dopamine Receptor: Primary Screen for Potentiators (AID 488982). Note: 0% is about no effect. In short, it runs like this:
as §1

For assay [5] the target is unchanged. Description: HTS Assay for Allosteric Agonists of the Human D1 Dopamine Receptor: Primary Screen for Antagonists (AID 488983).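 Note: calcium flux response to an EC80 dopamine challenge measured with no-wash dye; % is set by controls: 0 for no effect and ±100 for the full control effect; nearly all actives have a fitted effect of over 65% in size.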 Summed up: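 Calcium flux readout, no-wash dye, inducible HEK293 T-REx D1 line (force-coupled). Compound added after 10 s baseline, 180 s kinetic read; then dopamine at EC80, further 180 s read.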
Assay [6] in a line: Validation screen for small molecules that induce genotoxicity in human embryonic kidney (HEK293T) cells expressing luciferase-tagged ELG1 (AID 493106). Note: 0% is about no effect. Summed up:
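qHTS format; 2,000 HEK293T ELG1-luc cells/well; 23 nL compound via pin tool; 16 hr, 37 °C/5% CO2; ONE-Glo, 30 min RT; luminescence read.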

The target in assay [7] is Thyrotropin-releasing hormone receptor (Homo sapiens) (UniProt P34981). Kind of assay: qHTS for Small Molecule Agonists and Allosteric Enhancers of Human TRH Receptor: Validation Screen for Agonists (AID 493127;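 active = calcium activation more than 3 SD above the typical response in the agonist read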;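 note: intracellular calcium rise by fluo-8 fluorescence before TRH EC20 addition; 0% is about no effect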). The settings on record: TRH receptor agonist cell assay; at 2 µM; stronger effect = higher value. Summed up: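 Read-out: intracellular calcium release measured kinetically by FDSS (fluo-8, ex 480/em 530 nm), 1 reading/s after a 10-cycle baseline. TRHR cells, 2000/well, cultured 18 h at 33.5C, dye-loaded at room temp. Compound-evoked positive calcium signal flags agonists.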

Assay [8] is described as follows: Nrf2 qHTS screen for inhibitors: Validation (AID 493153; active = well fitted inhibition curve with a large enough effect in the main read-out, with a control signal flat, not every such curve was filed as active). The settings on record: Potency: luciferase luminescence; viability change: measured here: cytotoxicity max response. Summed up: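 Concentration-response test in A549 ARE_Fluc reporter cells (5% FBS OPTI-MEM), compound exposure 18-24 h at 37°C, 5% CO2. Cell viability measured first by CellTiter-Fluor fluorescence; ARE-driven luciferase luminescence then measured as Nrf2 activity.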

A short description of assay [9]: qHTS for Inhibitors of Cell Surface uPA Generation: Validation Assay (AID 493164).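 Note: RAW 264.7 macrophage cells exposed to compound for 18 h; 0% is about no effect.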 Summed up: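 Compounds are titrated over seven points (2.45 nM–38.3 uM final) onto pre-plated RAW 264.7 cells and incubated for 18 h. Retained intracellular ATP, measured with ATP-Lite, indicates blocked lethal factor entry.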
The target of assay [10] is Galactokinase (Homo sapiens) (UniProt P51570). Kind of assay: qHTS Validation Assay for Inhibitors of Human Galactokinase (GALK) (AID 493189). Note: 0% is about no effect. In short, it runs like this:
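GALK (5 nM) with 35 uM ATP and 100 uM galactose in HEPES pH8.0, MgCl2, NaCl, DTT, BSA; 1 h at room temperature. Residual ATP read by Kinase-Glo Plus luminescence after 10 min.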

Assay [11] is described as follows: Validation screen for small molecules that induce DNA re-replication in SW480 colon adenocarcinoma cells (AID 504364). Note: 0% is about no effect. Summed up:
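Read-out: total Hoechst intensity of nuclei by fluorescence scanning imager; hits raise the fraction of nuclei with elevated DNA content. Cells received compound for 48 hr at 37 C before a 40 min stain.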

Assay [12] addresses Peptidyl-prolyl cis-trans isomerase NIMA-interacting 1 (Homo sapiens) (UniProt Q13526). Description: qHTS Validation Assay to Find Inhibitors of Pin1 (AID 504536; active = well fitted inhibition curve with a large enough effect in the polarisation, with a control signal flat, not every such curve was filed as active; the % refers to the polarisation;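 note: 0% = full Pin1 enzyme wells and -100% = no-enzyme wells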). In short, it runs like this: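 Fluorescence polarization competition: compounds (titration) displace HiFluor-488-labeled Pin1-1b peptide from Pin1 (0.3 uM final) in pH 7.5 HEPES buffer with DTT, 10 min at room temperature; %Activity normalized to no-enzyme wells, curves fitted.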

Assay [13] deals with Phosphoglycerate kinase, glycosomal (Trypanosoma brucei brucei) (UniProt P07378). Description: qHTS Validation Assay to Find Inhibitors of Phosphoglycerate Kinase (AID 504547).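 Note: control wells lack PGK and mark full inhibition.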 In short, it runs like this: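 Luminescence end-point (Kinase-Glo Plus, 10 min) after a 60 min room-temperature coupled reaction. GAPDH at 100nM final supplies 1,3-BPG to PGK. Buffer: 100mM TEA pH 7.6, 5mM MgCl2, 0.01% Tween-20. Wells lacking PGK served as controls.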

The target of assay [14] is phosphoglycerate mutase (Leishmania major) (UniProt Q4Q090). Description: qHTS Validation Assay to Find Inhibitors of Phosphoglycerate Mutase (AID 504548). Note: series mostly up to about 58 µM; % is set by controls: 0 for no effect and ±100 for the full control effect. The note with it: Potency: inhibition qHTS. Summed up:
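Lm PGAM at 1.25 nM final with substrate in 100 mM TEA pH 7.6, 5 mM MgCl2, 0.01% Tween-20; 45 min at room temperature. Kinase-GloPlus added, 10 min, end-point luminescence read.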

Assay [15] has as its target Ubiquitin carboxyl-terminal hydrolase 1 (Homo sapiens) (UniProt O94782). Kind of assay: Inhibitors of USP1/UAF1: Pilot qHTS (AID 504865).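 Note: rhodamine fluorescence freed from ubiquitin-rhodamine substrate followed over time; top concentration of the series differs between compounds; % is set by controls: 0 for no effect and ±100 for the full control effect; nearly all actives have a fitted effect of over 35% in size.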 Summed up:
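USP1/UAF1 complex (1nM) preincubated with compound 15 min at room temperature, then Ub-Rho substrate (150nM final) added. Fluorescence read kinetically at 480/540 nm, 6 reads every 60 seconds. Buffer: 50mM HEPES pH 7.8, 0.5mM EDTA, 0.1 mg/ml BSA, 1mM TCEP, 0.01% Tween-20.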

Assay [16] in a line: qHTS for Inhibitors of ATXN expression: Validation (AID 588378). Note: series mostly up to about 57 µM; % is set by controls: 0 for no effect and ±100 for the full control effect; nearly all actives have a fitted effect of over 75% in size. Summed up:
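Luminescence from an ATXN2-FFLuc reporter in HEK293 cells served as read-out after 24 h compound treatment at 37 degrees C; CellTiter-Fluor fluorescence was recorded first to assess viability.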

Assay [17] concerns the target ATPase family AAA domain-containing protein 5 (Homo sapiens) (UniProt Q96QE3). Kind of assay: Validation screen for small molecules that inhibit ELG1-dependent DNA repair in human embryonic kidney (HEK293T) cells expressing luciferase-tagged ELG1 (AID 493107).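 Note: cells co-treated with the DNA-damaging agent 5-fluorouridine alongside compound; series mostly up to about 46 µM; % is set by controls: 0 for no effect and ±100 for the full control effect; inhibitors lower the ELG1-luciferase luminescence signal; nearly all actives have a fitted effect of over 70% in size.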 Summed up:
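ELG1-luciferase HEK293T reporter; 5-fluorouridine + compound/DMSO, 16 hr, 37 °C, 5% CO2; ONE-Glo 30 min RT; luminescence read, qHTS format.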

Assay [18] in a line: qHTS for Inhibitors of ATXN expression: Validation of Cytotoxic Assay (AID 588349). Note: % is set by controls: 0 for no effect and ±100 for the full control effect. In short, it runs like this: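 Cytotoxicity counter-screen: HEK293 cells exposed to compound titrations, 72 hr, 37 degrees C. Read-out is intracellular ATP (CellTiter Glo luminescence) as a viability measure.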

Inconclusive results are not listed. Calls of active or inactive are those of the source. Unless noted, calls come from the whole dose curve; as a rule, active = well fitted curve in the direction sought with a large enough effect; inconclusive = small, poorly fitted or top-dose-only effect, or another doubt; inactive = no such curve, though single readings can be large; an effect the other way counts as inactive or inconclusive.

Chain of Phosphoglycerate kinase, glycosomal (Trypanosoma brucei brucei) (P07378 whole entry, looked up): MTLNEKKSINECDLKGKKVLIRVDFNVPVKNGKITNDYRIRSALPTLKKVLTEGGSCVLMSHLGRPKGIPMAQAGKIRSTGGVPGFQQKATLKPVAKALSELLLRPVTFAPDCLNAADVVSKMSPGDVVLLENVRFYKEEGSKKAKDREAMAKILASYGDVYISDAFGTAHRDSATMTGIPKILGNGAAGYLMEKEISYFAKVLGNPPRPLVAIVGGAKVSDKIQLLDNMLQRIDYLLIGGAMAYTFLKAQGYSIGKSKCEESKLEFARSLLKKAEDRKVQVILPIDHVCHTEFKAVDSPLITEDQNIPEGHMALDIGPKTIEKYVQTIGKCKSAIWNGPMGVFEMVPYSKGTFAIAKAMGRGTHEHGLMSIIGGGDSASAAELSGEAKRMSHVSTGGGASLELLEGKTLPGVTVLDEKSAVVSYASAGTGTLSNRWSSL
Chain of Thyrotropin-releasing hormone receptor (Homo sapiens) (P34981 whole entry, looked up): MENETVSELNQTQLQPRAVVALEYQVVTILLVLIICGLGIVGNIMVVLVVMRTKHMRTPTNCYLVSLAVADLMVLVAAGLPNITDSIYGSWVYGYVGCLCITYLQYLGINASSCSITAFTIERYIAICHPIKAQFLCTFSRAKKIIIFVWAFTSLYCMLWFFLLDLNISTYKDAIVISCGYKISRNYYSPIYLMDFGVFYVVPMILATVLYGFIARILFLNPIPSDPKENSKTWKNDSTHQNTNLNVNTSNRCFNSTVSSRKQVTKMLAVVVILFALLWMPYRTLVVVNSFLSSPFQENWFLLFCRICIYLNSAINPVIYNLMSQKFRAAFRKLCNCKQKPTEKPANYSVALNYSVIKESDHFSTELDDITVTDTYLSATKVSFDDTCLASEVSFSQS
Chain of phosphoglycerate mutase (Leishmania major) (Q4Q090 1-553): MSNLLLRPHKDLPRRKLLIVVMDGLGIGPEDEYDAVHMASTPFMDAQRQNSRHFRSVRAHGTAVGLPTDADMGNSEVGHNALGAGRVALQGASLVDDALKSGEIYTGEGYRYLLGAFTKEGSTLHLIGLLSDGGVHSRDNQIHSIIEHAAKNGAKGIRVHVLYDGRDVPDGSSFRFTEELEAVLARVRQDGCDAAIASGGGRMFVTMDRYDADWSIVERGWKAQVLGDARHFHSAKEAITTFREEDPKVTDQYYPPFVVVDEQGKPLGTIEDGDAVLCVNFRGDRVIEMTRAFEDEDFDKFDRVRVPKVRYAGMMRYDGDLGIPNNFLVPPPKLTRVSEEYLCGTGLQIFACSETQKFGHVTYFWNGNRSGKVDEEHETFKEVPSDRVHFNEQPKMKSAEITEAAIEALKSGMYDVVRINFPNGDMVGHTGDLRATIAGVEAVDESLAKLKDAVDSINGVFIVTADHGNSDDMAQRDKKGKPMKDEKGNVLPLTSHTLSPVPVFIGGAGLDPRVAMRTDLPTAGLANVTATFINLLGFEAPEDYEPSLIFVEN
Chain of D(1A) dopamine receptor (Homo sapiens) (P21728 whole entry, looked up): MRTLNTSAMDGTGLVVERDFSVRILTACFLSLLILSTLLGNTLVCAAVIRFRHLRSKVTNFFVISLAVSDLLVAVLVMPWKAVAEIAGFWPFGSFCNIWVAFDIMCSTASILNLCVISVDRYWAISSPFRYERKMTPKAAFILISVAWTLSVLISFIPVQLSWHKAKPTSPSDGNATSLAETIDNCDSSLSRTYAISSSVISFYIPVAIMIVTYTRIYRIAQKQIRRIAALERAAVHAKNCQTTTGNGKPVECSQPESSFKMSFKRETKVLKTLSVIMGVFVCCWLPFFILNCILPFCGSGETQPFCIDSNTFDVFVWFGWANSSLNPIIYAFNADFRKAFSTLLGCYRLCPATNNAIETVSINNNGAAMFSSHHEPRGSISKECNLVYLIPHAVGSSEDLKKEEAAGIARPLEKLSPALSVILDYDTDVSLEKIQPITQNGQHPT
Chain of Ubiquitin carboxyl-terminal hydrolase 1 (Homo sapiens) (O94782 whole entry, looked up): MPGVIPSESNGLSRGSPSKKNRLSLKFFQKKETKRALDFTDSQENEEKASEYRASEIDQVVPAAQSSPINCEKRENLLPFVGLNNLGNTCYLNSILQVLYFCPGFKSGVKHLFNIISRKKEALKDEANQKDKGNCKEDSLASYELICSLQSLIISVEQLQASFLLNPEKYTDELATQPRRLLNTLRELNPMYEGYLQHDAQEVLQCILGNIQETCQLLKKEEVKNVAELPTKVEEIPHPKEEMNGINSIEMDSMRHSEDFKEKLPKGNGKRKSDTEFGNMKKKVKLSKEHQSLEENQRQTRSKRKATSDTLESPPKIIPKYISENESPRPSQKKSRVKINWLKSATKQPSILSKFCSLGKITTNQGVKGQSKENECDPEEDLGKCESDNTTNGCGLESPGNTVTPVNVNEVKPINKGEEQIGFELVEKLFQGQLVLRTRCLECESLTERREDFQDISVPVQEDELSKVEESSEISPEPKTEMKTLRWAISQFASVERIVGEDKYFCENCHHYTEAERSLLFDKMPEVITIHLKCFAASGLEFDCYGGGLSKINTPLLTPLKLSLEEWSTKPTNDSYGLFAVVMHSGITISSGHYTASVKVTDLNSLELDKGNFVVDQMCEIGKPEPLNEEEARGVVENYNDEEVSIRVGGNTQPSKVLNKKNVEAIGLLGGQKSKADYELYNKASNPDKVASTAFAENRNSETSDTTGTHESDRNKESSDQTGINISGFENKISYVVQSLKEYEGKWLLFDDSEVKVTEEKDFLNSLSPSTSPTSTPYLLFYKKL
Chain of Transient receptor potential cation channel subfamily V member 1 (Homo sapiens) (Q8NER1 whole entry, looked up): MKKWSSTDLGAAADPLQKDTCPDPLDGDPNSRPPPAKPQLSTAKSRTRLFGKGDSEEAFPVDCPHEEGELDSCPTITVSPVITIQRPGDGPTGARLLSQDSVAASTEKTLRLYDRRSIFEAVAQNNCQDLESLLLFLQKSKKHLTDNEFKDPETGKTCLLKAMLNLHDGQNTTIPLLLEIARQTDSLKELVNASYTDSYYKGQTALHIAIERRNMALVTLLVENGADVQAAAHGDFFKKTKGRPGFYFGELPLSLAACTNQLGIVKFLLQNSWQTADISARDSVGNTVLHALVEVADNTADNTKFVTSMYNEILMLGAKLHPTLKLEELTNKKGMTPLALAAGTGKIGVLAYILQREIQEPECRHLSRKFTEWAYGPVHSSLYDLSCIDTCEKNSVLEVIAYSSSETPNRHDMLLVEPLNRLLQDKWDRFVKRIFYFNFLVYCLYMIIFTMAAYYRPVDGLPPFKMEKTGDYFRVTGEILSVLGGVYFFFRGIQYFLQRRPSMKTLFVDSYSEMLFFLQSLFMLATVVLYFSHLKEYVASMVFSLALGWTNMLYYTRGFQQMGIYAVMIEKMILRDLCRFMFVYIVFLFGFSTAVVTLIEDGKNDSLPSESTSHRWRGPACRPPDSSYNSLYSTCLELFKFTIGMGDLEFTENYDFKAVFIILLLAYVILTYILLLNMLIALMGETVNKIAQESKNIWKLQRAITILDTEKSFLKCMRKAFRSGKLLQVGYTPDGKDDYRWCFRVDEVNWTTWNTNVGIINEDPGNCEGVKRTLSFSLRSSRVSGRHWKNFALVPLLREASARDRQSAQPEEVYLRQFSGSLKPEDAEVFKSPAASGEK
Chain of Peptidyl-prolyl cis-trans isomerase NIMA-interacting 1 (Homo sapiens) (Q13526 whole entry, looked up): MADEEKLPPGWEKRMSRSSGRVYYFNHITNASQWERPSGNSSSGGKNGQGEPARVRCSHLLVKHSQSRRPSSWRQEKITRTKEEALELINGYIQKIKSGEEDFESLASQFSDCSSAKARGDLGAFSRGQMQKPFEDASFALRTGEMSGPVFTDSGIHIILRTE
Chain of Thyrotropin receptor (Homo sapiens) (P16473 whole entry, looked up): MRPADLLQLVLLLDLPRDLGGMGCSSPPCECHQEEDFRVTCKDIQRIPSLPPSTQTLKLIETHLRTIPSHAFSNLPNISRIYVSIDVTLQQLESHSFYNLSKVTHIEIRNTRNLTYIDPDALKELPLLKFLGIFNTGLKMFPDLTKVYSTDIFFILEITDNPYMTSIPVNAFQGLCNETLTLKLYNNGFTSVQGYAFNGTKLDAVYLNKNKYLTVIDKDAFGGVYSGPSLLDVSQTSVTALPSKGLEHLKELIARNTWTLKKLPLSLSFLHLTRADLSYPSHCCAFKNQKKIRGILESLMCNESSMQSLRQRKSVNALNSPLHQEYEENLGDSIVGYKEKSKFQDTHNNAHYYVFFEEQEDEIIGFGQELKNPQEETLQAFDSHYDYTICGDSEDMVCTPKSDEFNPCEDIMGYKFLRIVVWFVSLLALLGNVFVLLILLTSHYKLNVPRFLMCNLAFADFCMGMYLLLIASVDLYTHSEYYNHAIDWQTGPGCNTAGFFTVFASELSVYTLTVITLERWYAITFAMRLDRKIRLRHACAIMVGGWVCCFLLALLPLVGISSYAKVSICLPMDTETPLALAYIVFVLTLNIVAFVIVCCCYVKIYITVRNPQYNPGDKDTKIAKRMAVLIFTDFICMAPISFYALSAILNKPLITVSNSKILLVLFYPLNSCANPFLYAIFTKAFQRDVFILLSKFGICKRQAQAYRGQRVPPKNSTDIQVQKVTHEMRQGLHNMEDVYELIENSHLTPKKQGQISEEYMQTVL
Chain of Galactokinase (Homo sapiens) (P51570 whole entry, looked up): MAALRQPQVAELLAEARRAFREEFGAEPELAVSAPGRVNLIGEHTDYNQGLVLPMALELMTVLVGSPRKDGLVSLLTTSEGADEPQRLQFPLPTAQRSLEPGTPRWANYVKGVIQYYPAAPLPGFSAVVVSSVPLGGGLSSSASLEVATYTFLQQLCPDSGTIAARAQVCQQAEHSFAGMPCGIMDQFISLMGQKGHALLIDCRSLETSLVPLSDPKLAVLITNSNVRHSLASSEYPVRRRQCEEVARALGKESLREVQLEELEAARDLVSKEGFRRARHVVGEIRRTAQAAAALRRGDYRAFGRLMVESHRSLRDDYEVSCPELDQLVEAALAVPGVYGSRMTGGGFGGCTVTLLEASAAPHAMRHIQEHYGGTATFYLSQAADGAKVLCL

With `COc1cc(CC(=O)O)ccc1O`, the outcome in [1], in [2] and in [9] was inactive. Further, the Potency entry in [3], in [4], in assay [5], in assay [6], in assay [8] and in assay [10] was “inactive” in each case. In addition, the Potency entry in assay [11], in [12], in assay [13], in [14], in assay [15] and in assay [16] was “inactive” throughout. Moreover, the activation in assay [7] was 0.125% (inactive). The viability change in [8] is 3.47%.
On to `c1ccc(CN2CCC3(CCCc4ccccc43)CC2)cc1`, for which the outcome in [1], in assay [2] and in assay [9] was inactive. For the same compound, the Potency result in [3], in assay [4], in assay [5], in assay [6], in [8] and in assay [10] was “inactive” throughout. Further, the Potency result in assay [11], in assay [12], in assay [13], in [14] and in [15] was “inactive” each time. Besides, the activation in assay [7] was -8.25% (inactive). The viability change in assay [8] was -10.2%.
As to `CCCCCC[C@@H]([C@@H](C)O)n1cnc2c(N)ncnc21`, the outcome in assay [1], in [2] and in assay [9] was inactive. The Potency entry in [3], in [4], in assay [5], in [6], in assay [17] and in [8] was “inactive” each time. The Potency entry in assay [10], in assay [11], in assay [13], in [14], in assay [15] and in assay [18] was “inactive” throughout. For the same compound, the Potency entry in [16] was “inactive”. In addition, the viability change in [8] worked out at 0.22%.
Consider `COCc1nc2c([nH]1)c(=O)n(C)c(=O)n2CC(C)C`, for which the result in [1], in assay [2] and in assay [9] was inactive. In addition, the Potency entry in assay [3], in [4], in assay [5], in assay [6], in [8] and in assay [10] was “inactive” throughout. Further, the Potency entry in assay [11], in assay [12], in assay [13], in assay [14], in assay [15] and in assay [18] was “inactive” in each case. In assay [16], the Potency result is “inactive”. In assay [7], the activation was 0.875% (inactive). The viability change in assay [8] turned out to be 1.53%.
Take `COC(=O)C(N)Cc1ccc(Cl)cc1` (centres undefined): the outcome in assay [1], in [2] and in assay [9] was inactive. For the same compound, the Potency entry in assay [3], in assay [4], in assay [5], in assay [6], in assay [8] and in assay [10] was “inactive” throughout. The Potency result in [11], in [12], in assay [13], in assay [14], in [15] and in assay [18] was “inactive” in each case. Moreover, the activation in assay [7] is -2.56% (inactive). The viability change in assay [8] came out at 9.57%.
Regarding `Nc1ncnc2c1ncn2C1CCCO1` (centres undefined), the result in [1], in [2] and in assay [9] was inactive. Also, the Potency entry in [3], in [4], in [5], in assay [6], in assay [17] and in assay [8] was “inactive” throughout. The Potency result in assay [10], in [11], in [12], in assay [13], in assay [14] and in [15] was “inactive” in each case. Moreover, the Potency result in [18] is “inactive”. Further, the viability change in assay [8] amounted to 12.1%.
Turning to `CCN1C(=O)C=CC1=O`, the outcome in [1], in assay [2] and in assay [9] was inactive. Besides, the Potency result in assay [3], in assay [4], in [5], in [6], in [17] and in assay [8] was “inactive” in each case. Further, the Potency entry in assay [10], in assay [11], in assay [12], in assay [13], in assay [14] and in assay [15] was “inactive” throughout. Besides, the Potency entry in [18] and in assay [16] was “inactive” throughout. Further, the viability change in assay [8] was 1.81%.
For the compound `O=[N+]([O-])c1cccc2c(Br)[nH]nc12`, the result in assay [1] and in assay [2] was inactive. Further, the Potency entry in [3], in assay [4], in [5], in assay [6], in [17] and in assay [10] was “inactive” each time. Also, the Potency result in [11], in assay [12], in assay [13], in assay [14], in assay [15] and in [16] was “inactive” in each case.

(Values after PubChem BioAssay (NCATS).)
